# Results: PMC11006913
# Assays:
# Assay in all cases: PBM; 200 nM protein, PBS
# Conditions in all cases: dsDNA, one strand shown
# [1] = molecular target: ALX1 (Homo sapiens, UniProt Q15699 118-204, L144V)
# [2] = molecular target: ALX1 (Homo sapiens, UniProt Q15699 118-204, L144R)
# [3] = molecular target: ALX1 (Homo sapiens, UniProt Q15699 118-204)
# [4] = molecular target: MSX2 (Homo sapiens, UniProt P35548 130-214, R199I)
# [5] = molecular target: MSX2 (Homo sapiens, UniProt P35548 130-214)
# [6] = molecular target: MSX2 (Homo sapiens, UniProt P35548 130-214, F161Y)
# [7] = molecular target: NKX3-2 (Homo sapiens, UniProt P78367 192-278, P234S)
# [8] = molecular target: NKX3-2 (Homo sapiens, UniProt P78367 192-278)
# [9] = molecular target: VAX1 (Homo sapiens, UniProt Q5SQQ9 86-172)
# [10] = molecular target: VAX1 (Homo sapiens, UniProt Q5SQQ9 86-172, T142I)
# [11] = molecular target: VAX1 (Homo sapiens, UniProt Q5SQQ9 86-172, K157R)
# [12] = molecular target: PITX2 (Homo sapiens, UniProt Q99697 72-157)
# [13] = molecular target: ALX3 (Homo sapiens, UniProt O95076 139-225, N203Q)
# [14] = molecular target: ALX3 (Homo sapiens, UniProt O95076 139-225)
# [15] = molecular target: ALX3 (Homo sapiens, UniProt O95076 139-225, L168Q)
# [16] = molecular target: ALX3 (Homo sapiens, UniProt O95076 139-225, L168V)
# [17] = molecular target: ALX3 (Homo sapiens, UniProt O95076 139-225, N203S)
# [18] = molecular target: HOXA4 (Homo sapiens, UniProt Q00056 201-287, W262F)
# Chain of HOXA4 (Q00056 201-287 W262F): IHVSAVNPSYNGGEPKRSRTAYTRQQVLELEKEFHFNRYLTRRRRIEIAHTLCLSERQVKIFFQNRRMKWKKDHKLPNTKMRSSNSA
# Chain of VAX1 (Homo sapiens, UniProt Q5SQQ9 86-172, T142I) (Q5SQQ9 86-172 T142I): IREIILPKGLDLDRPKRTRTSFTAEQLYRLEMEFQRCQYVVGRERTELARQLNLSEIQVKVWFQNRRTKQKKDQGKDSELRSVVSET
# Chain of VAX1 (Homo sapiens, UniProt Q5SQQ9 86-172, K157R) (Q5SQQ9 86-172 K157R): as the sequence (Q5SQQ9 86-172 T142I) above, with I57T, K72R counted along it
# Chain of MSX2 (Homo sapiens, UniProt P35548 130-214, F161Y) (P35548 130-214 F161Y): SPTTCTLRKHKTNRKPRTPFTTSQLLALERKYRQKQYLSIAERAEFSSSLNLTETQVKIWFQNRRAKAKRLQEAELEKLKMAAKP
# Chain of ALX1 (Homo sapiens, UniProt Q15699 118-204) (Q15699 118-204): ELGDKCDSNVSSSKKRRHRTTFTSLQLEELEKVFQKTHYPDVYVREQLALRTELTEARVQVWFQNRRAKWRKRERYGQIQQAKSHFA
# Chain of VAX1 (Homo sapiens, UniProt Q5SQQ9 86-172) (Q5SQQ9 86-172): as the sequence (Q5SQQ9 86-172 T142I) above, with I57T counted along it
# Chain of ALX1 (Homo sapiens, UniProt Q15699 118-204, L144R) (Q15699 118-204 L144R): as the sequence (Q15699 118-204) above, with L27R counted along it
# Chain of MSX2 (Homo sapiens, UniProt P35548 130-214) (P35548 130-214): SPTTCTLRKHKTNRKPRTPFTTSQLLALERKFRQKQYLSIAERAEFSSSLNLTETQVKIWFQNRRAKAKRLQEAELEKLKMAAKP
# Chain of ALX1 (Homo sapiens, UniProt Q15699 118-204, L144V) (Q15699 118-204 L144V): as the sequence (Q15699 118-204) above, with L27V counted along it
# Chain of MSX2 (Homo sapiens, UniProt P35548 130-214, R199I) (P35548 130-214 R199I): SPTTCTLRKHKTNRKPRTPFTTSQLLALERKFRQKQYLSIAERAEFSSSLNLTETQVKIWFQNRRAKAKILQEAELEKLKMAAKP
# Chain of NKX3-2 (Homo sapiens, UniProt P78367 192-278) (P78367 192-278): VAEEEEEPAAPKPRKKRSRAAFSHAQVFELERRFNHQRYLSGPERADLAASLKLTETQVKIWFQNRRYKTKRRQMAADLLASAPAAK
# Chain of NKX3-2 (Homo sapiens, UniProt P78367 192-278, P234S) (P78367 192-278 P234S): as the sequence (P78367 192-278) above, with P43S counted along it
# Chain of ALX3 (Homo sapiens, UniProt O95076 139-225) (O95076 139-225): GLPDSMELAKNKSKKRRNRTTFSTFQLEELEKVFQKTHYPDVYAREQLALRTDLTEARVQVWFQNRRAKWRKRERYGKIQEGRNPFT
# Chain of ALX3 (Homo sapiens, UniProt O95076 139-225, L168Q) (O95076 139-225 L168Q): as the sequence (O95076 139-225) above, with L30Q counted along it
# Chain of ALX3 (Homo sapiens, UniProt O95076 139-225, N203S) (O95076 139-225 N203S): as the sequence (O95076 139-225) above, with N65S counted along it
# Chain of ALX3 (Homo sapiens, UniProt O95076 139-225, N203Q) (O95076 139-225 N203Q): as the sequence (O95076 139-225) above, with N65Q counted along it
# Chain of ALX3 (Homo sapiens, UniProt O95076 139-225, L168V) (O95076 139-225 L168V): as the sequence (O95076 139-225) above, with L30V counted along it
sequence,measurement,setting,value
CCTCAATC,binding signal,[1],"7.8 upbm affinity estimate (log intensity, higher = more binding, comparable within an allelic series)"
same,binding signal,[2],"7.78 upbm affinity estimate (log intensity, higher = more binding, comparable within an allelic series)"
same,binding signal,[3],"7.96 upbm affinity estimate (log intensity, higher = more binding, comparable within an allelic series)"
ATGGAAAT,binding signal,[4],"10.4 upbm affinity estimate (log intensity, higher = more binding, comparable within an allelic series)"
same,binding signal,[5],"10.7 upbm affinity estimate (log intensity, higher = more binding, comparable within an allelic series)"
same,binding signal,[6],"10.6 upbm affinity estimate (log intensity, higher = more binding, comparable within an allelic series)"
CACCTTCG,binding signal,[1],"6.61 upbm affinity estimate (log intensity, higher = more binding, comparable within an allelic series)"
same,binding signal,[2],"6.38 upbm affinity estimate (log intensity, higher = more binding, comparable within an allelic series)"
same,binding signal,[3],"6.33 upbm affinity estimate (log intensity, higher = more binding, comparable within an allelic series)"
CCGGGGAG,binding signal,[1],"6.03 upbm affinity estimate (log intensity, higher = more binding, comparable within an allelic series)"
same,binding signal,[2],"6.12 upbm affinity estimate (log intensity, higher = more binding, comparable within an allelic series)"
same,binding signal,[7],"10.5 upbm affinity estimate (log intensity, higher = more binding, comparable within an allelic series)"
same,binding signal,[3],"5.94 upbm affinity estimate (log intensity, higher = more binding, comparable within an allelic series)"
same,binding signal,[8],"10.5 upbm affinity estimate (log intensity, higher = more binding, comparable within an allelic series)"
CATACTAA,binding signal,[4],"10.4 upbm affinity estimate (log intensity, higher = more binding, comparable within an allelic series)"
same,binding signal,[5],"10.7 upbm affinity estimate (log intensity, higher = more binding, comparable within an allelic series)"
same,binding signal,[6],"10.6 upbm affinity estimate (log intensity, higher = more binding, comparable within an allelic series)"
CAGCGAGA,binding signal,[1],"6.61 upbm affinity estimate (log intensity, higher = more binding, comparable within an allelic series)"
same,binding signal,[2],"6.49 upbm affinity estimate (log intensity, higher = more binding, comparable within an allelic series)"
same,binding signal,[3],"6.63 upbm affinity estimate (log intensity, higher = more binding, comparable within an allelic series)"
AGCGCCGG,binding signal,[4],"9.57 upbm affinity estimate (log intensity, higher = more binding, comparable within an allelic series)"
same,binding signal,[5],"9.53 upbm affinity estimate (log intensity, higher = more binding, comparable within an allelic series)"
same,binding signal,[6],"9.52 upbm affinity estimate (log intensity, higher = more binding, comparable within an allelic series)"
AAACAATA,binding signal,[1],"8.22 upbm affinity estimate (log intensity, higher = more binding, comparable within an allelic series)"
same,binding signal,[2],"8.34 upbm affinity estimate (log intensity, higher = more binding, comparable within an allelic series)"
same,binding signal,[9],"9.16 upbm affinity estimate (log intensity, higher = more binding, comparable within an allelic series)"
same,binding signal,[10],"8.8 upbm affinity estimate (log intensity, higher = more binding, comparable within an allelic series)"
same,binding signal,[3],"8.26 upbm affinity estimate (log intensity, higher = more binding, comparable within an allelic series)"
same,binding signal,[11],"8.82 upbm affinity estimate (log intensity, higher = more binding, comparable within an allelic series)"
AGGGGCCG,binding signal,[4],"9.46 upbm affinity estimate (log intensity, higher = more binding, comparable within an allelic series)"
same,binding signal,[5],"9.56 upbm affinity estimate (log intensity, higher = more binding, comparable within an allelic series)"
same,binding signal,[6],"9.42 upbm affinity estimate (log intensity, higher = more binding, comparable within an allelic series)"
CGCTCAGC,binding signal,[4],"9.48 upbm affinity estimate (log intensity, higher = more binding, comparable within an allelic series)"
same,binding signal,[5],"9.57 upbm affinity estimate (log intensity, higher = more binding, comparable within an allelic series)"
same,binding signal,[6],"9.59 upbm affinity estimate (log intensity, higher = more binding, comparable within an allelic series)"
CACGCTCG,binding signal,[1],"6.33 upbm affinity estimate (log intensity, higher = more binding, comparable within an allelic series)"
same,binding signal,[12],"7.92 upbm affinity estimate (log intensity, higher = more binding, comparable within an allelic series)"
same,binding signal,[2],"6.26 upbm affinity estimate (log intensity, higher = more binding, comparable within an allelic series)"
same,binding signal,[3],"6.3 upbm affinity estimate (log intensity, higher = more binding, comparable within an allelic series)"
GGACGGGA,binding signal,[4],"9.67 upbm affinity estimate (log intensity, higher = more binding, comparable within an allelic series)"
same,binding signal,[5],"9.5 upbm affinity estimate (log intensity, higher = more binding, comparable within an allelic series)"
same,binding signal,[6],"9.6 upbm affinity estimate (log intensity, higher = more binding, comparable within an allelic series)"
CTCTTGGC,binding signal,[1],"6.39 upbm affinity estimate (log intensity, higher = more binding, comparable within an allelic series)"
same,binding signal,[2],"6.52 upbm affinity estimate (log intensity, higher = more binding, comparable within an allelic series)"
same,binding signal,[7],"11.6 upbm affinity estimate (log intensity, higher = more binding, comparable within an allelic series)"
same,binding signal,[3],"6.47 upbm affinity estimate (log intensity, higher = more binding, comparable within an allelic series)"
same,binding signal,[8],"11.7 upbm affinity estimate (log intensity, higher = more binding, comparable within an allelic series)"
CCTGAGCC,binding signal,[4],"9.54 upbm affinity estimate (log intensity, higher = more binding, comparable within an allelic series)"
same,binding signal,[5],"9.53 upbm affinity estimate (log intensity, higher = more binding, comparable within an allelic series)"
same,binding signal,[6],"9.53 upbm affinity estimate (log intensity, higher = more binding, comparable within an allelic series)"
CGGCCGAG,binding signal,[1],"6.33 upbm affinity estimate (log intensity, higher = more binding, comparable within an allelic series)"
same,binding signal,[2],"6.51 upbm affinity estimate (log intensity, higher = more binding, comparable within an allelic series)"
same,binding signal,[3],"6.15 upbm affinity estimate (log intensity, higher = more binding, comparable within an allelic series)"
GAGGAAGC,binding signal,[4],"9.59 upbm affinity estimate (log intensity, higher = more binding, comparable within an allelic series)"
same,binding signal,[5],"9.52 upbm affinity estimate (log intensity, higher = more binding, comparable within an allelic series)"
same,binding signal,[6],"9.52 upbm affinity estimate (log intensity, higher = more binding, comparable within an allelic series)"
CAAATTTG,binding signal,[1],"9.35 upbm affinity estimate (log intensity, higher = more binding, comparable within an allelic series)"
same,binding signal,[2],"9 upbm affinity estimate (log intensity, higher = more binding, comparable within an allelic series)"
same,binding signal,[3],"9.69 upbm affinity estimate (log intensity, higher = more binding, comparable within an allelic series)"
AGGCCGGG,binding signal,[1],"6.61 upbm affinity estimate (log intensity, higher = more binding, comparable within an allelic series)"
same,binding signal,[2],"6.52 upbm affinity estimate (log intensity, higher = more binding, comparable within an allelic series)"
same,binding signal,[9],"6.99 upbm affinity estimate (log intensity, higher = more binding, comparable within an allelic series)"
same,binding signal,[10],"7.01 upbm affinity estimate (log intensity, higher = more binding, comparable within an allelic series)"
same,binding signal,[3],"6.54 upbm affinity estimate (log intensity, higher = more binding, comparable within an allelic series)"
same,binding signal,[11],"7.01 upbm affinity estimate (log intensity, higher = more binding, comparable within an allelic series)"
CCTACGCC,binding signal,[1],"6.43 upbm affinity estimate (log intensity, higher = more binding, comparable within an allelic series)"
same,binding signal,[2],"6.36 upbm affinity estimate (log intensity, higher = more binding, comparable within an allelic series)"
same,binding signal,[3],"6.5 upbm affinity estimate (log intensity, higher = more binding, comparable within an allelic series)"
CATTTTGA,binding signal,[4],"10.3 upbm affinity estimate (log intensity, higher = more binding, comparable within an allelic series)"
same,binding signal,[5],"10.6 upbm affinity estimate (log intensity, higher = more binding, comparable within an allelic series)"
same,binding signal,[6],"10.5 upbm affinity estimate (log intensity, higher = more binding, comparable within an allelic series)"
CAGGGCCA,binding signal,[4],"9.52 upbm affinity estimate (log intensity, higher = more binding, comparable within an allelic series)"
same,binding signal,[5],"9.57 upbm affinity estimate (log intensity, higher = more binding, comparable within an allelic series)"
same,binding signal,[6],"9.56 upbm affinity estimate (log intensity, higher = more binding, comparable within an allelic series)"
CCGGGCCG,binding signal,[1],"6.6 upbm affinity estimate (log intensity, higher = more binding, comparable within an allelic series)"
same,binding signal,[13],"7.72 upbm affinity estimate (log intensity, higher = more binding, comparable within an allelic series)"
same,binding signal,[2],"6.56 upbm affinity estimate (log intensity, higher = more binding, comparable within an allelic series)"
same,binding signal,[14],"7.76 upbm affinity estimate (log intensity, higher = more binding, comparable within an allelic series)"
same,binding signal,[15],"7.74 upbm affinity estimate (log intensity, higher = more binding, comparable within an allelic series)"
same,binding signal,[16],"7.65 upbm affinity estimate (log intensity, higher = more binding, comparable within an allelic series)"
same,binding signal,[3],"6.37 upbm affinity estimate (log intensity, higher = more binding, comparable within an allelic series)"
same,binding signal,[17],"7.67 upbm affinity estimate (log intensity, higher = more binding, comparable within an allelic series)"
CCCCTACG,binding signal,[4],"9.54 upbm affinity estimate (log intensity, higher = more binding, comparable within an allelic series)"
same,binding signal,[5],"9.48 upbm affinity estimate (log intensity, higher = more binding, comparable within an allelic series)"
same,binding signal,[6],"9.63 upbm affinity estimate (log intensity, higher = more binding, comparable within an allelic series)"
CGCCGACC,binding signal,[4],"9.46 upbm affinity estimate (log intensity, higher = more binding, comparable within an allelic series)"
same,binding signal,[5],"9.28 upbm affinity estimate (log intensity, higher = more binding, comparable within an allelic series)"
same,binding signal,[6],"9.4 upbm affinity estimate (log intensity, higher = more binding, comparable within an allelic series)"
same,binding signal,[7],"10.4 upbm affinity estimate (log intensity, higher = more binding, comparable within an allelic series)"
same,binding signal,[8],"10.4 upbm affinity estimate (log intensity, higher = more binding, comparable within an allelic series)"
CTCCTAGC,binding signal,[1],"6.62 upbm affinity estimate (log intensity, higher = more binding, comparable within an allelic series)"
same,binding signal,[2],"6.57 upbm affinity estimate (log intensity, higher = more binding, comparable within an allelic series)"
same,binding signal,[3],"6.52 upbm affinity estimate (log intensity, higher = more binding, comparable within an allelic series)"
CCGTATTA,binding signal,[1],"8.94 upbm affinity estimate (log intensity, higher = more binding, comparable within an allelic series)"
same,binding signal,[2],"8.73 upbm affinity estimate (log intensity, higher = more binding, comparable within an allelic series)"
same,binding signal,[3],"9.27 upbm affinity estimate (log intensity, higher = more binding, comparable within an allelic series)"
CTAATGAA,binding signal,[1],"10.6 upbm affinity estimate (log intensity, higher = more binding, comparable within an allelic series)"
same,binding signal,[2],"10.2 upbm affinity estimate (log intensity, higher = more binding, comparable within an allelic series)"
same,binding signal,[9],"12.7 upbm affinity estimate (log intensity, higher = more binding, comparable within an allelic series)"
same,binding signal,[10],"12.4 upbm affinity estimate (log intensity, higher = more binding, comparable within an allelic series)"
same,binding signal,[3],"11.1 upbm affinity estimate (log intensity, higher = more binding, comparable within an allelic series)"
same,binding signal,[18],"11.5 upbm affinity estimate (log intensity, higher = more binding, comparable within an allelic series)"
same,binding signal,[11],"12.4 upbm affinity estimate (log intensity, higher = more binding, comparable within an allelic series)"
